Assay results reported in PubChem BioAssay (EPA / NIEHS).
Records with an inconclusive call do not appear. Where a structure was tested more than once in an assay, its records may differ in their call. Activity calls are given as the source filed them. Rule for the calls: active = hit-call score of the fitted dose curve at least 0.9, where 1 is the maximum; inconclusive = response in the unintended direction; inactive = score below 0.9.

Tested on: not listed separately
Test: TOX21_p53_BLA_p2_viability: Viability Assessment in the Tox21 HCT-116 p53 Agonism Beta-lactamase Assay, Phase 2 (AID 2283591);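 note: compound exposure lasted 16 h at 37 °C; actives lower the ATP signal meaning cytotoxicity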
Procedure, shortened: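 HCT-116 p53-bla cells (4000/well) rested 5 h at 37C, then received compounds in DMSO (217-fold dilution) for 16 h at 37C, 5% CO2. After the CCF4 read, CellTiter-Glo was added; ATP luminescence was read after 30 min at room temperature.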

SMILES | outcome
CC1=C(C/C=C(\C)CCC[C@H](C)CCC[C@H](C)CCCC(C)C)C(=O)c2ccccc2C1=O | inactive
C[Si](C)(C)Cl | inactive
CC(C)CC(O)CC(C)C | inactive
O=C(O)c1ccc(Cl)cc1Cl | inactive
CC(=O)Nc1ccc(OC(C)=O)cc1 | inactive
CN1C(C)(C)CCCC1(C)C | inactive
C[C@@H](CN(C)C)CN1c2ccccc2Sc2ccccc21 | inactive
CC(=O)O[C@H]1C[C@@H]2CC[C@@H]3[C@H](CC[C@@]4(C)[C@H]3C[C@H](N3CC[N+](C)(C)CC3)[C@@H]4OC(C)=O)[C@@]2(C)C[C@@H]1N1CC[N+](C)(C)CC1 | inactive
CCCCCCCCCC#N | inactive
CC(C)CNCC(C)C | inactive
CCC(O)C(C)(C)C (stereo not given) | inactive
O=C(O)CCC(=O)Nc1ccc(S(=O)(=O)Nc2nccs2)cc1 | inactive

Target: Cellular tumor antigen p53 (Homo sapiens) (UniProt P04637)
Sequence (P04637 whole entry, looked up): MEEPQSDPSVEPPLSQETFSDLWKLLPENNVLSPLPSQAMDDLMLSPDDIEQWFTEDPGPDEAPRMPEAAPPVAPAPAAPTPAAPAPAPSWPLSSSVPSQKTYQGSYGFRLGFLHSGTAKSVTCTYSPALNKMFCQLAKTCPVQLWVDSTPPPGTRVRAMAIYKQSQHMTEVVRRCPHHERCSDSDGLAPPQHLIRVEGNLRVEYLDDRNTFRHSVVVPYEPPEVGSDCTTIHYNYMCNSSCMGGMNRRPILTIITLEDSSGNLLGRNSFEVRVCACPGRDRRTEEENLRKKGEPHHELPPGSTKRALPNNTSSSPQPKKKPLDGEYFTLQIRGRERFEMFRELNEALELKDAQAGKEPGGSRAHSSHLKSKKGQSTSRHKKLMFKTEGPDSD
Test: TOX21_p53_BLA_p2_ratio: Tox21 HCT-116 p53 Agonism Beta-lactamase Assay, Ratio, Phase 2 (AID 2283592)
Procedure, shortened: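 DMSO-normalized, positive-direction endpoint derived from the 460 nm/530 nm FRET ratio in HCT116 p53 beta-lactamase reporter cells exposed 16 h at 37C and loaded with CCF4-AM for 2 h.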

SMILES | outcome | AC50
Clc1ccnc(Cl)n1 | inactive | 
O=[N+]([O-])c1ccc(F)c(Cl)c1 | inactive | 
C=C(C)C(=O)OC(C)C | inactive | 
CCCC(=O)Nc1c(I)cc(I)c(CC(CC)C(=O)O)c1I (stereo not given) | inactive | 
CC(C)(C)C1(O)CCN2CC3c4ccccc4CCc4cccc(c43)C2C1 (stereo not given) | inactive | 
COC(=O)C[C@](O)(CCCC(C)(C)O)C(=O)O[C@@H]1C(OC)=CC23CCCN2CCc2cc4c(cc2[C@H]13)OCO4 (stereo not given in full) | inactive | 0.0202 µM (active)
Nc1cc(C(=O)O)ccc1Cl | inactive | 
O=[Se](O)O | inactive | 1.79 µM (active)
c1ccsc1 | inactive | 
CCCCCCCCCCCCCCCCCCOCC(COP(=O)([O-])OCC[N+](C)(C)C)OC (stereo not given) |  | 43.6 µM (active)
C[C@H](CCC(=O)O)[C@H]1CC[C@H]2[C@@H]3CC[C@@H]4C[C@H](O)CC[C@]4(C)[C@H]3C[C@H](O)[C@]12C | inactive | 85.4 µM (active)
COc1cc2c(cc1O)CCN[C@]21CS[C@@H]2c3c(OC(C)=O)c(C)c4c(c3[C@H](COC1=O)N1[C@@H]2[C@H]2c3c(cc(C)c(OC)c3O)C[C@@H]([C@@H]1O)N2C)OCO4 | inactive | 0.00174 µM (active)
C[C@H](N)[C@H](O)c1cccc(O)c1 | inactive | 
C=CC(=O)OCC[N+](C)(C)C | inactive | 

Tested on: not listed separately
Test: TOX21_p53_BLA_p3_viability: Viability Assessment in the Tox21 HCT-116 p53 Agonism Beta-lactamase Assay, Phase 3 (AID 2283593);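 note: cells exposed to compound for 16 h before reading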
Procedure, shortened: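 HCT-116 cells (4000/well) rested 5 h at 37C, then got DMSO compounds by pin tool (217-fold dilution) for 16 h at 37C, 5% CO2. After the bla read, CellTiter-Glo was added and luminescence read at 30 min, room temperature.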

SMILES | outcome | AC50
Clc1ccnc(Cl)n1 | inactive | 
O=[N+]([O-])c1ccc(F)c(Cl)c1 | inactive | 
C=C(C)C(=O)OC(C)C | inactive | 
COC(=O)C[C@](O)(CCCC(C)(C)O)C(=O)O[C@@H]1C(OC)=CC23CCCN2CCc2cc4c(cc2[C@H]13)OCO4 (stereo not given in full) | inactive | 
Nc1cc(C(=O)O)ccc1Cl | inactive | 
O=[Se](O)O | inactive | 13.3 µM (active)
C[C@H](CCC(=O)O)[C@H]1CC[C@H]2[C@@H]3CC[C@@H]4C[C@H](O)CC[C@]4(C)[C@H]3C[C@H](O)[C@]12C | inactive | 73.6 µM (active)
C[C@H](N)[C@H](O)c1cccc(O)c1 | inactive | 
